Records with an inconclusive call do not appear. Active and inactive are the calls of the source. Calls follow the shape of the full dose curve.
% is scaled to controls: 0 for no effect and ±100 for the full control effect; potency is read from the fitted curve at half-maximal effect.

The experiment is described as follows: qHTS assay for small molecule agonists of the p53 signaling pathway - cell viability (AID 651633). Also: nearly all actives have a fitted effect of over 30% in size.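 As to activity change, negative = cytotoxicity: p53RE-bla HCT reporter cells with a stable beta-lactamase p53 reporter.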 As to conditions: p53RE-bla HCT-116 viability, ATP luminescence, 16 h; series mostly up to 83.3 µM; activity change, negative = cytotoxicity: at the top concentration. The essentials: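 Viability counter-read: CellTiter-Glo luminescence (30 min, room temperature) in the same p53RE-bla plates. These plates had been exposed to compounds for 16 h at 37 C.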
Background: In qHTS, concentration-response curves come from the screen itself.
With `CNC(=O)c1c(I)c(C(=O)NCC(=O)Nc2c(I)c(C(=O)O)c(I)c(C(=O)NCCO)c2I)c(I)c(N(C)C(C)=O)c1I`, the “activity change, negative = cytotoxicity” value was -6.08% (inactive).

On to `CCCCCc1ccc(C)cc1O`, for which the “activity change, negative = cytotoxicity” value is -26.4% (inactive).

Regarding `N#CC(c1ccc(Cl)cc1)c1c(Cl)cc(-n2ncc(=O)[nH]c2=O)cc1Cl` (centres undefined), the Potency was 23.7 µM (active).

Take `CN[C@H]1CCc2cc(OC)c(OC)c(OC)c2-c2ccc(OC)c(=O)cc21`: the “activity change, negative = cytotoxicity” value is 16% (inactive).

Take `COC(=O)C1=C(C#N)NC(C)=C(C(=O)OC(C)C)C1c1cccc([N+](=O)[O-])c1` (centres undefined): the “activity change, negative = cytotoxicity” value was -7.2% (inactive).

For `C[C@]12C=CC(=O)N[C@@H]1CC[C@@H]1[C@@H]2CC[C@]2(C)[C@@H](C(=O)Nc3cc(C(F)(F)F)ccc3C(F)(F)F)CC[C@@H]12`, the “activity change, negative = cytotoxicity” value is -29.2% (inactive).

`CC(=O)Nc1ccc(OC(=O)c2ccccc2O)cc1`: the “activity change, negative = cytotoxicity” value is 5.55% (inactive).

With `NC(=O)Oc1ccc(Cc2ccccc2)cc1`, the “activity change, negative = cytotoxicity” value was 14.3% (inactive).

As for `CCCCCCCN(CC)CCCC(O)c1ccc(NS(C)(=O)=O)cc1` (centres undefined), the “activity change, negative = cytotoxicity” value is -5.39% (inactive).

For `[O]=[Bi][O]C(=O)[O][Bi]=[O]`, the “activity change, negative = cytotoxicity” value was 20.7% (inactive).

As for `C[C@]12CC[C@@H]3c4ccc(OC(=O)c5ccccc5)cc4CC[C@H]3[C@@H]1CC[C@@H]2O`, the “activity change, negative = cytotoxicity” value is 12.7% (inactive).

For `CCC(=O)O[C@]1(C(=O)CCl)[C@@H](C)C[C@H]2[C@@H]3C[C@H](F)C4=CC(=O)C=C[C@]4(C)[C@@]3(F)[C@@H](O)C[C@@]21C`, the “activity change, negative = cytotoxicity” value was -14.5% (inactive).

Take `Clc1cc(Cl)c(OCC#CI)cc1Cl`: the Potency is 26.6 µM (active).

As to `CC1=C(C(=O)OCCN(Cc2ccccc2)c2ccccc2)C(c2cccc([N+](=O)[O-])c2)C(P2(=O)OCC(C)(C)CO2)=C(C)N1` (centres undefined), the “activity change, negative = cytotoxicity” value was -15.1% (inactive).

`CCC(C)(C)OC(=O)N[C@@H](Cc1c[nH]c2ccccc12)C(=O)N[C@@H](CCSC)C(=O)N[C@@H](CC(=O)O)C(=O)N[C@@H](Cc1ccccc1)C(N)=O`: the “activity change, negative = cytotoxicity” value was -12.7% (inactive).

Regarding `C=C[C@]1(C)C[C@@H](OC(=O)CSC(C)(C)CNC(=O)[C@H](N)C(C)C)[C@]2(C)[C@H](C)CC[C@]3(CCC(=O)[C@H]32)[C@@H](C)[C@@H]1O`, the “activity change, negative = cytotoxicity” value was -13.8% (inactive).

Consider `C=C1C(=C/C=C2\CCC[C@]3(C)[C@@H]([C@H](C)CCCC(C)(C)O)CC[C@@H]23)C[C@@H](O)C[C@@H]1O`, for which the Potency is 21.1 µM (active).

Consider `CO[C@H]1C=CO[C@@]2(C)Oc3c(C)c(O)c4c(O)c(c(/C=N/N5CCN(C6CCCC6)CC5)c(O)c4c3C2=O)NC(=O)/C(C)=C\C=C[C@H](C)[C@H](O)[C@@H](C)[C@@H](O)[C@@H](C)[C@H](OC(C)=O)[C@@H]1C`, for which the Potency is 26.6 µM (active).

Consider `O=C(CO)[C@@H](O)[C@H](O)[C@@H](O)C(=O)O`, for which the “activity change, negative = cytotoxicity” value was -14.9% (inactive).

With `O=C(Nc1ccc(Br)cc1)c1cc(Br)c(Br)s1`, the Potency is 29.8 µM (active).

As for `CCCOc1ccc2nc(NC(=O)OC)sc2c1`, the “activity change, negative = cytotoxicity” value was 10.7% (inactive).

Consider `CN1[C@@H]2CC[C@H]1CC(OC(c1ccccc1)c1ccccc1)C2` (some centres undefined), for which the Potency result was “inactive”.

Take `c1ccc2c(c1)Sc1ccccc1N2CCN1CCCC1`: the “activity change, negative = cytotoxicity” value is -0.295% (inactive).

`C[N+]1(C)[C@@H]2CC(OC(=O)C(O)(c3cccs3)c3cccs3)C[C@H]1[C@@H]1O[C@@H]12` (some centres undefined): the “activity change, negative = cytotoxicity” value was -20.9% (inactive).

With `CCCCCCCCCCCCCCCC(=O)OC[C@@H](O)[C@H]1OC[C@H](O)[C@H]1O`, the “activity change, negative = cytotoxicity” value is 5.78% (inactive).

As for `CCC(=O)OCC(=O)[C@@]1(OC(=O)CC)[C@@H](C)C[C@H]2[C@@H]3CCC4=CC(=O)C=C[C@]4(C)[C@@]3(Cl)[C@@H](O)C[C@@]21C`, the “activity change, negative = cytotoxicity” value is -11.4% (inactive).

As for `NC[C@@H]1O[C@H](O[C@H]2[C@@H](O)[C@H](O[C@@H]3[C@@H](O)[C@H](N)C[C@H](N)[C@H]3O[C@H]3O[C@H](CN)[C@@H](O)[C@H](O)[C@H]3N)O[C@@H]2CO)[C@H](N)[C@@H](O)[C@@H]1O`, the “activity change, negative = cytotoxicity” value was 12.6% (inactive).

For `O=C1/C(=C\c2cccs2)CCC/C1=C\c1cccs1`, the “activity change, negative = cytotoxicity” value was 12.5% (inactive).

Turning to `CN(C)CCOc1ccccc1Cc1ccccc1` (tested in a mixture with another compound), the “activity change, negative = cytotoxicity” value was 11.7% (inactive).

With `Cc1cc(-c2ccc(N=Nc3c(S(=O)(=O)O)cc4cc(S(=O)(=O)O)cc(N)c4c3O)c(C)c2)ccc1N=Nc1c(S(=O)(=O)O)cc2cc(S(=O)(=O)O)cc(N)c2c1O`, the “activity change, negative = cytotoxicity” value is -27% (inactive).

As for `O=C(OCc1ccccc1)c1cccnc1`, the “activity change, negative = cytotoxicity” value is 13% (inactive).

On to `O=C(O)CO.[NH2-].[NH2-].[Pt+2]`, for which the “activity change, negative = cytotoxicity” value is 11.5% (inactive).

Consider `CC(=O)O[C@H]1CC[C@@]2(C)C(=CC[C@@H]3[C@@H]2CC[C@]2(C)C(c4cccnc4)=CC[C@@H]32)C1`, for which the “activity change, negative = cytotoxicity” value is -3.45% (inactive).

As to `CCCCC(=O)N(Cc1ccc(-c2ccccc2-c2nn[nH]n2)cc1)[C@@H](C(=O)O)C(C)C`, the “activity change, negative = cytotoxicity” value was -8.14% (inactive).

Values taken from PubChem BioAssay (Tox21).
